Beta cell apopt: beta cell apoptosis inhibition; INS-1E cytokine-induced death, ATP luminescence, 48 h; percent of positive-control rescue, neutral wells zero; protection from apoptosis, % (concentration not given with the values); actives 0.8% (n = 300,000); AID 435005;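 active = Every replicate reaches about 75%, or at least half do and their mean reaches it too, limit read from the data; inconclusive = At least half of replicates reach the limit but their mean does not; inactive = Under half of replicates reach the limit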;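 note: 0% = cytokine-treated negative control wells and 100% = positive control rescue; higher means more ATP so stronger rescue from cytokine killing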
Shn3 3UTR inh: inhibitors of Schnurri-3 3'UTR reporter in osteoblasts; Clone20 osteoblast Shn3 3'UTR firefly luciferase, 24 h; actives 0.52% (n = 360,000); inhibition, % at 12.5 µM;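 active = mean inhibition of at least 75% with every replicate also reaching 75%; inconclusive = mean inhibition at least 75% but some replicate below; inactive = mean inhibition below 75%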;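 note: 0% = median of neutral control wells and 100% = pilot-screen positive control compound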
CSC inhib: blocks cancer stem cells. actives 1.1% (n = 300,000). AID 2717. inhibition, % at 7.5 µM. cancer stem cell-like cells viability, luminescence; in the data active = inhibition above about 75%; inconclusive = no clear call, values can overlap the other calls; tested in HMLE shEcad cells
Mdm2-MdmX inh: inhibitors of human Mdm2/MdmX interaction; SaOS-2 split-luciferase Mdm2/MdmX complementation, luminescence; inhibition, % at 8 µM; actives 3% (n = 330,000); AID 485346;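 active = inhibition of at least 50% at 8 µM in the primary screen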
PAX8 reporter: inhibitors of PAX8 transcriptional activity in RMG-I cells; RMG-I TPO-luciferase reporter, SteadyGlo, 24 h; AID 652154; actives 1.2% (n = 360,000); inhibition, % at 12.6 µM;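 active = mean replicate inhibition at least 60% with every replicate also reaching 60%; inconclusive = only one of the two criteria is met; inactive = mean below 60% and not all replicates reaching 60%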;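 note: luciferase light reporting Pax8 driven TPO promoter activity; plate controls were median of neutral control wells for no effect and mitoxantrone controls for full effect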
Gli-Sufu antag: Gli-Sufu pathway antagonism; Sufu-KO-LIGHT fibroblasts, Gli luciferase reporter luminescence; inhibition, % at 5 µM; actives 0.74% (n = 340,000);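 active = inhibition above about 55%, limit read from the data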;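 note: 0% = DMSO-treated cells and 100% = wells with medium but no cells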
Mdm2-MdmX conf: human Mdm2/MdmX binding inhibition, confirmed. luminescent assay. AID 489028. inhibition, % at 8 µM. shares compounds with Mdm2-MdmX inh. actives 55% (n = 10,000); in the data active = inhibition above about 40%
FLuc counter: full-length luciferase inhibition in Mdm2/MdmX counter-screen. shares compounds with Mdm2-MdmX inh. SaOS-2 full-length luciferase counterscreen, luminescence. inhibition, % at 8 µM. actives 77% (n = 6,200);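 active = mean inhibition at 8 µM reaching about 37%, which flags the compound as non-specific, limit read from the data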;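 note: p53-null SaOS-2 cells with luciferase driven by a doxycycline-inducible promoter; compound on cells about two nights before reading with doxycycline added after day one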
* marks the source's active call; other numbers are inactive results; ? = inconclusive; . = not tested or not shown. Rows were chosen to be rich in hits. Some 4% of all compounds tested hit in one or more screens of this group.

SMILES	Beta cell apopt	Shn3 3UTR inh	CSC inhib	Mdm2-MdmX inh	PAX8 reporter	Gli-Sufu antag	Mdm2-MdmX conf	FLuc counter
O=C(NCC1CCCO1)c1cccc2c1C(=O)c1ccc(N3CCC(Cc4ccccc4)CC3)cc1S2(=O)=O (stereo not given)	10	18	.	54*	.	13	19	.
CCn1c(=O)cc(SCC(=O)Nc2ccc(OC)c(OC)c2)c2ccccc21	1	37	6	52*	.	-5	43*	58*
O=C(CNC(=O)c1ccco1)N=Nc1c(O)n(CCc2ccccc2)c2ccccc12	17	12	48	62*	26	0	56*	106*
COc1ccc2sc(-c3ccccc3OC)c(C#Cc3cncn3C)c2c1	.	-8	.	34	0	-1	.	.
CC1(C)Cc2ccccc2C2=NNC(=O)C2=N1	-27	12	25	86*	51	31	65*	29
COc1cc(Cl)cc2c1Sc1ccccc1/C2=C/CCN(C)C	.	-2	63	69*	.	11	13	.
COc1cc(N=c2c([N+](=O)[O-])nn(-c3ccc4c(c3)OCCO4)n2O)cc(OC)c1	6	8	-7	59*	.	-1	28	.
Cc1ccccc1[C@@]1(C)ON(c2ccccc2C(F)(F)F)C1=O	-5	-18	4	81*	?	-11	34	.
O=C(C[C@@H]1CC[C@H]2NC[C@@H](O)COC[C@@H]2O1)N1CCc2ccccc2C1	.	.	.	.	-41	.	.	.
CN(C)CCCNc1c2ccccc2nc2ccccc12	109*	94*	131*	100*	10	-23	100*	52*
CN1C(=O)c2cc(NC(=O)C3CCCC3)ccc2OC[C@@H]2O[C@@H](CC(=O)Nc3ccccc3)CC[C@@H]21	.	.	.	.	19	.	.	.
Cc1c(CN2CCC(CO)(CCOc3ccccc3)CC2)[nH]c2c(Cl)cccc12	12	-50	48	87*	7	9	54*	64*
CCOc1ccccc1NC(=O)CN(c1ccc(OC)cc1)S(=O)(=O)c1c(C)noc1C	7	0	58	58*	24	5	56*	60*
C/C(=N\NC(=O)c1cc(-c2cccc(OC(C)C)c2)nc2ccccc12)c1cccnc1	2	-1	-3	22	-6	-31	.	.
CC(C)(C)C(C(Oc1ccc(Cl)cc1)n1cncn1)n1nnnc1C(c1cccc(Cl)c1)N1CCCCC1 (stereo not given)	.	.	45	57*	.	.	31	.
N#C/C(=C\c1ccc(-c2ccc(F)cc2)o1)C(=O)Nc1nc(-c2cccs2)cs1	1	6	12	71*	-4	-4	21	.
C[C@@H]1CN([C@@H](C)CO)C(=O)c2cc(NC(=O)Nc3ccc(C(F)(F)F)cc3)ccc2O[C@@H](C)CCCCO[C@@H]1CN(C)Cc1ccc(C(F)(F)F)cc1	.	.	.	.	-21	.	.	.
COc1ccc(Nc2ccc3c(c2)=NC2(CCCCC2)[N+]=3[O-])cc1	104*	-17	52	100*	75*	17	59*	39*
CCc1c(C)sc(NC(=O)CSc2nc3c(c(C(F)(F)F)n2)CCc2ccccc2-3)c1C#N	10	-5	8	75*	.	8	17	.
O=C(C[C@H]1C[C@@H]2c3cc(NC(=O)NC4CCCCC4)ccc3O[C@@H]2[C@H](CO)O1)NCc1ccccn1	.	.	.	.	-2	.	.	.
COc1ccc(C(=O)O/N=C(\N)c2ccc(Cl)cc2)cc1	4	-82	-5	100*	-110	-50	34	163*
COc1ccccc1NC(=O)N(Cc1ccco1)Cc1cc2ccc(C)c(C)c2[nH]c1=O	-10	13	-23	50	.	-5	.	.
Cc1cccc(NC(=O)CNC(=O)CSc2ncccn2)c1C	3	-48	2	4	.	-1	.	.
